# Source: PubChem BioAssay (NCI)
# The panel holds about 83,000 compounds, 20% with a hit somewhere; the sample as a whole holds those more often.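 In brief: 96-well plates, 48 h treatment, single concentration, percent growth endpoint.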 A number with no mark means an inactive call. Active and inactive are the calls of the source. The calls were made as follows: active = growth percent below 10; inactive = the rest.
# System: MDA-MB-468 breast
# Test: NCI-60 one-dose screen, 48 h (100 = growth as untreated, 0 = no growth, -100 = all killed)
# Details: 10 µM unless noted
row,SMILES,growth
1,CCOC(=O)C(CCC(C)C)C(=O)OCC,105%
2,COc1ccc(C(=O)/C=C/c2cc3ccccc3n3nnnc23)cc1,96.8%
3,CCSc1nc2ccccc2o1,111%
4,CN1C(=O)c2cc(Cl)nc3c(NC(=O)c4cccc(Cl)c4)c(Cl)c(NC(=O)c4cccc(Cl)c4)c1c23,-19.6% (active)
5,COc1cc2ncnc(Nc3cccc(Cl)c3F)c2cc1OC(=O)N1CCN(C)C[C@H]1C,-10.7% (active)
6,COc1c(B(O)O)cccc1-c1nc2ccc3n[nH]c(F)c3c2c2c1CCCC2,71.9%
7,CN1C(=O)N(C)C2Nn3c(s/c(=C\c4ccc(C(F)(F)F)cc4)c3=O)=NC21 (stereo not given),98.5%
8,Nc1ccc(C2=NN(C(=O)c3cc(-c4ccc(Cl)cc4)nc4ccccc34)C(c3ccccc3)C2)cc1 (stereo not given),7.91% (active)
9,COc1cc2oc(-c3cccc(C(=O)Nc4ccccc4)c3)cc(=O)c2c(O)c1OC,69.4%
10,COc1cc(/C=N/NC(=O)c2ccccc2Nc2cccc(C(F)(F)F)c2)ccc1O,28.3%
11,CC/C(=C(/c1ccc(OCCN(C)C)cc1)c1ccc(OC(=O)CCCCCCCCC(=O)c2c(C)[nH]c(/C=C3\N=C(c4ccc[nH]4)C=C3OC)c2C)cc1)c1ccccc1,53.4%
12,O=C1Nc2ccc(Br)cc2C12CC(c1ccccc1)=NN2 (stereo not given),48.6%
13,CCNCCCn1c2c(c3cc(OC)c(OC)cc3c1=O)C(=O)c1cc(OC)cnc1-2,5.95% (active)
14,Cc1cc(NC(=O)Nc2cccc3ccccc23)no1,107%
15,O=C(/C=C/c1cccc(Cl)c1)c1ccc(O)c(CN2CCN(c3cc4c(cc3F)c(=O)c(C(=O)O)cn4C3CC3)CC2)c1,28.8%
16,COc1ccc(NC(=S)Nc2ccccn2)cc1,104%
17,CC/C(=C(/c1ccc(Cl)cc1)c1ccc(OCCN)cc1)c1ccccc1,88.8%
18,Cc1ccc2c(c1)Oc1nc(N)c(C#N)c(N)c1C2Sc1ccc(F)cc1 (stereo not given),-72.6% (active)
19,CCOc1cc(C2C(Cl)C(=O)N2n2cnnc2)ccc1O (stereo not given),111%
20,COc1ccc(-c2cn[nH]c2-c2cc(OC)c3c(c2)OCCO3)cc1,5.64% (active)

row,SMILES,growth
1,O=C(Nc1ccccc1)NS(=O)(=O)c1c[nH]c(=S)[nH]c1=O,112%
2,CC(=C(c1ccc(OCCN2CCCC2)cc1)c1ccc(OCCN2CCCC2)cc1)c1ccc(Cl)cc1,-85.3% (active)
3,COc1ccc(C(=O)c2cc(F)c(F)c(OC)c2F)cc1OC(=O)CCl,61.3%
4,C#CCOc1ccc2ncnc(Nc3cccc(CNC(=O)C=C)c3)c2c1,89.2% [8.25 µM]
5,CC(=O)O[C@]1(C(C)=O)CC[C@H]2[C@@H]3C=C(Cl)C4=CC(=O)CC[C@]4(C)[C@H]3CC[C@@]21C,105%
6,Cc1ccc(-n2cc(/C=N/NC(=O)c3nc(N)n[nH]3)c(-c3ccc(S(C)(=O)=O)cc3)n2)cc1,105%
7,Nc1ccc2c(c1Br)Cc1ccccc1-2,111%
8,Cc1cccc(C)c1Nc1nnc(-c2ccc(F)cc2)o1,102%
9,CS(=O)(=O)Nc1ccc(Nc2c3ccccc3nc3cc(N)ccc23)cc1,-52.9% (active)
10,Cc1[nH]nc2c(=S)[nH]c(=O)[nH]c12,101%
11,COC(=O)c1nc(-c2ccccc2)oc1S(=O)(=O)n1nc(C)cc1N,59.2%
12,CC1=C(Cl)C(=O)c2cc(C)ccc2C1=O,95.2%
13,Nc1nc(NC(=O)Nc2ccc(C(=O)O)cc2)nn1-c1ccc(S(N)(=O)=O)cc1,91.6%
14,CC(=O)c1cc2c(o1)C(=O)c1ccccc1C2=O,-40% (active)
15,O=S(=O)(c1ccccc1)N1CCCN(c2nc(-c3ccccc3)nc3nc(-c4ccccc4)oc23)CC1,116%
16,O=c1ccc(N=Nc2ccccc2)ccc1Cl,-51.2% (active)
17,O=C1CCc2c(sc3[nH]c(=S)n(Cc4ccc(Cl)cc4)c(=O)c23)C1,-18.7% (active)
18,O=C(/C=C/c1ccc(F)cc1)c1ccc(Nc2nc(NCCO)nc(Nc3ccc(Cl)cc3)n2)cc1,57.8%
19,O=S(=O)(NCCCNc1nccc(-n2cnc3ccccc32)n1)c1ccc(C(F)(F)F)cc1,76.2%
20,O=C1CCC(N2Cc3c(C#CCCCNC(=O)c4cc5c(o4)C(=O)c4ccccc4C5=O)cccc3C2=O)C(=O)N1 (stereo not given),-47.1% (active)
